From PubChem
PG9 Ab binder – binders of HIV-1 gp120 antibody PG9, primary screen, biochemical, TR-FRET | HIV-1 gp120 / PG9 antibody interaction | TR-FRET gp120-PG9 antibody binding | inhibition, % at 6.7 µM | actives 0.43% (n = 360,000) | AID 624416, 2012; in the data active means inhibition above about 8.5%
LEDGF integ inh – blockers of LEDGF/p75-dependent integrase strand transfer – biochemical, TR-FRET, high throughput, primary screen; TR-FRET IN-LEDGF/p75 DNA integration, Eu/Cy5; HIV-1 integrase (with human LEDGF/p75); actives 0.64% (n = 370,000); inhibition, % at 3.7 µM;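 active means inhibition above the screen-wide mean plus 3 SD, cut at about 13% in these data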;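 further: signal is the Cy5 over europium emission ratio at 671 and 618 nm; 0% = plate median of compound wells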
UHRF1 MBD2 ctr – UHRF1 methylated DNA binding inhibitors, primary screen, counter-screen for MBD2 inhibitor project, biochemical, TR-FRET, human UHRF1, single concentration; E3 ubiquitin-protein ligase UHRF1 (Homo sapiens), Q96T88; UHRF1 binding to methylated oligo; inhibition, % at 4.4 µM; actives 0.75% (n = 370,000); in the data active means inhibition above about 21%;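 further: UHRF1 SRA domain binding a hemimethylated CpG hairpin DNA probe; 0% = median of test compound wells and 100% = reference inhibitor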
DNMT1 block – human DNMT1 methyltransferase inhibitors, primary screen, biochemical, molecular beacon, fluorescence, HinP1I cleavage, uHTS; AID 588458, 2011; actives 0.83% (n = 360,000); inhibition (reported as % activation of signal), % at 10 µM; in the data active means inhibition above about 50%
rCAG RNA binder – binders of r(CAG) RNA repeats, primary screen, biochemical, fluorescence. r(CAG) RNA repeat, TO-PRO-1 dye displacement fluorescence. inhibition, % at 3 µM. actives 1.3% (n = 370,000). AID 651821, 2012;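 active means inhibition above the plate cutoff, the mean of all test compounds on that plate plus 3 SD, cut at about 35% in these data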;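 further: 0% = DMSO alone and 100% = 100 µM mitoxantrone as full dye displacement; higher means more dye released from RNA so lower well fluorescence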
MBD2 inh – inhibitors of MBD2 binding to methylated DNA, primary screen, biochemical, TR-FRET, DNA-binding domain, human | Methyl-CpG-binding domain protein 2 (Homo sapiens), Q9UBB5 | MBD2 binding to methylated oligonucleotide | inhibition, % at 4.4 µM | actives 0.31% (n = 370,000); in the data active means inhibition above about 13%
Target sequence (Q9UBB5 whole entry, looked up, the tested form may be a part): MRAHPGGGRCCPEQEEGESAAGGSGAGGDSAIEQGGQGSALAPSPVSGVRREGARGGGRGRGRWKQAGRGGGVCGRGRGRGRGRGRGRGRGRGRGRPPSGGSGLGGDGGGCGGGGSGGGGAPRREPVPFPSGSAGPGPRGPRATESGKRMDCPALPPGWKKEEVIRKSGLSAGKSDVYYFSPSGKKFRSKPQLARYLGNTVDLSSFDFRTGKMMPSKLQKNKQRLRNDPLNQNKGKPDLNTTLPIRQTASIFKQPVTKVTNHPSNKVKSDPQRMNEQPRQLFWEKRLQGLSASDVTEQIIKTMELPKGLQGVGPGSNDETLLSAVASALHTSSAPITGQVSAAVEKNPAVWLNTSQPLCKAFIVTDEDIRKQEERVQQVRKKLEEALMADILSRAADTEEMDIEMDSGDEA
rCAG bind conf – small molecules binding CAG repeat RNA – biochemical, fluorescence, confirmation | shares compounds with rCAG RNA binder | r(CAG) RNA repeat, TO-PRO-1 dye displacement fluorescence | inhibition, % at 3 µM | actives 70% (n = 4,300);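 active means inhibition above a per-plate cutoff, the mean inhibition of sample wells plus 3 SD, cut at about 35% in these data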;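 further: loss of TO-PRO-1 fluorescence as compound displaces dye from 1x1 AA loop RNA; 0% = DMSO only wells and 100% = 100 µM mitoxantrone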
dCAG dye counter – displacement of TO-PRO-1 from CAG DNA duplex, counter-screen for rCAG RNA repeat binder project, biochemical, fluorescence, TO-PRO-1 dye, d(CAG) DNA oligo | shares compounds with rCAG RNA binder | d(CAG) DNA oligo TO-PRO-1 dye displacement | inhibition, % at 3 µM | actives 94% (n = 4,300) | AID 652068, 2013;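 active means inhibition above its plate's cutoff, the mean test-well inhibition plus 3 SD, cut at about 4.8% in these data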;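 further: 0% = DNA dye mix with DMSO and 100% = 100 µM mitoxantrone; hits displace the dye from DNA and so lower well fluorescence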
Starred values were filed as active, the others as inactive; / = no result given. Shown are actives, neighbours in structure and some others; about 3.5% of the full set was active somewhere.

SMILES	PG9 Ab binder	LEDGF integ inh	UHRF1 MBD2 ctr	DNMT1 block	rCAG RNA binder	MBD2 inh	rCAG bind conf	dCAG dye counter
Cc1ccc(S(=O)(=O)Nc2nc3ccc(S(=O)(=O)N4CCCC4)cc3s2)cc1	-2	4	0	-4	71*	-3	74*	38*
COc1cccc(Nc2nc(-c3ccccc3O)nc3ccccc23)c1	1	0	-3	-3	11	2	/	/
Cc1ccc([C@H]2C(C(=O)O)=CC[C@@H](c3ccc(C)cc3)N2S(=O)(=O)c2ccc(C)cc2)cc1	0	3	-1	2	76*	1	67*	30*
O=C(/C=C/c1ccccc1)Nc1cc(NC(=O)/C=C/c2ccccc2)cc(C(=O)O)c1	-5	6	4	-4	75*	-4	81*	52*
CSc1nsc2nc(=O)c(/C=C3\C=Nc4ccccc43)c(N)n12	-2	2	-1	-4	31	-6	/	/
COc1cccc(-c2nnc(Nc3nc4c(F)cccc4s3)o2)c1	3	1	-1	-2	73*	2	67*	23*
COc1ccc(CN2CN3Cc4ccc(C)cc4C3CS2(=O)=O)cc1 (configuration not stated)	/	0	-2	/	6	3	/	/
CCc1ccc(OCC(=O)NNCC(=O)Nc2ccc(OC)cc2)cc1	0	1	0	-2	-4	6	/	/
Cn1c(N)c(S(=O)(=O)N2CCN(c3ccccc3F)CC2)c(=O)n(C)c1=O	1	3	3	2	0	4	/	/
CC(=O)CC(c1ccccc1)S(=O)(=O)c1ccc([N+](=O)[O-])cc1 (configuration not stated)	-2	7	3	-2	-2	2	/	/
O=C(N/N=C/c1cc([N+](=O)[O-])cc([N+](=O)[O-])c1O)C(O)(c1ccccc1)c1ccccc1	0	1	-4	0	68*	-4	71*	30*
Cc1ccc(NC(=O)CSc2ncc(S(=O)(=O)c3ccccc3)c(=O)[nH]2)cc1C	1	3	0	0	49*	-5	43*	11*
Nc1nonc1-c1nc2ccccc2n1CC(=O)N/N=C/c1ccc(-c2cccc(C(=O)O)c2)o1	0	6	6	27	61*	0	46*	14*
N#C/C(=N\Nc1cccc(C(F)(F)F)c1)C(=O)c1csc(-c2cccnc2)n1	1	-5	-3	-2	86*	-8	80*	49*
CC(=O)OCC(=O)C12OC(C)(C)OC1CC1C3CC=C4CC(O)CCC4(C)C3CCC12C (configuration not stated)	1	-3	1	16	1	4	/	/
COc1ccc(-c2cc(=O)oc3c(C)c(OCc4nn[nH]n4)ccc23)cc1	-1	-2	-1	7	39*	0	23	5.7*
CCOC(=O)C(C)/C(C)=N/NC(=O)c1cc2ccccc2cc1O (configuration not stated)	0	2	0	-16	44*	-7	13	6.7*
CC1CCCCN1C(=O)Cc1ccc(Cl)cc1 (configuration not stated)	1	-1	2	1	1	5	/	/
N#Cc1cccc(Cn2ccc3ccc(-c4ccc5ccn(Cc6cccc(C#N)c6)c5c4)cc32)c1	/	1	-2	/	9	-4	/	/
Cc1cc(C)c(NC(=O)COC(=O)C23CC4CC(CC(O)(C4)C2)C3)c(Cl)c1	0	3	8	0	2	8	/	/
CCN(CC)S(=O)(=O)c1cc(NS(=O)(=O)c2cccc(Cl)c2Cl)ccc1C	-2	4	-2	4	42*	1	41*	12*
O=c1cc(CSc2ccc(Cl)cc2)[nH]c2[nH]n(-c3ccccc3)c(=O)c12	-1	1	-2	0	56*	0	36*	13*
O=C(Nc1nc2ccc(F)cc2s1)c1cccc(S(=O)(=O)N2CCc3ccccc32)c1	-1	2	5	-8	9	2	/	/
Cc1cccc2c(N)c3c(nc12)CCCC3 (tested in a mixture with another compound)	0	0	4	6	4	-3	/	/
CCCCOc1ccc(/C=C(\C(=O)O)c2ccc(S(=O)(=O)N3CCCC3)s2)cc1	-1	4	0	2	67*	1	66*	28*
SMILES	PG9 Ab binder	LEDGF integ inh	UHRF1 MBD2 ctr	DNMT1 block	rCAG RNA binder	MBD2 inh	rCAG bind conf	dCAG dye counter
Cc1c(CCC(=O)O)c(=O)oc2cc(OCc3ccccc3Br)ccc12	4	-3	1	-3	56*	6	43*	8.8*
Cc1[nH]c2ccccc2c1/C=N/NC(=O)c1cccc(S(=O)(=O)Nc2cccc(C(F)(F)F)c2)c1	0	-1	-3	-34	65*	2	68*	27*
CC1(C(=O)NS(=O)(=O)c2ccc(Cl)cc2)CCN1C(=O)c1ccco1 (configuration not stated)	0	1	0	3	2	-5	/	/
Cc1ccc(NS(=O)(=O)c2ccc(Cl)c(NC(=S)NC(=O)C3CCCCC3)c2)cc1Cl	0	0	1	-10	45*	4	41*	17*
Cc1sc(NC(=O)C2CCCO2)c(C(N)=O)c1C (configuration not stated)	-1	5	5	1	42*	-2	12	3
Cc1cc(C)n(-c2ncc3c(n2)N(CCO)CCOC3=O)n1	-2	-2	-1	4	-2	2	/	/
Cc1ccc2nc(-c3ccc(NC(=O)COCC(=O)O)cc3)sc2c1	-2	1	3	-5	42*	3	34	8.3*
